Compound activity from PubChem.
L3MBTL1 block = inhibitors of human L3MBTL1; 230,000 compounds, 0.66% hits; Potency, µM (series often up to 57.1 µM), for inactives: at the highest dose activity, negative = inhibition, usual class: inhibitors; AID 485360; AlphaScreen L3MBTL1–H3K9me1 peptide binding; also: % is scaled to controls: 0 for no effect and ±100 for the full control effect; nearly all actives have a fitted effect of over 60% in size
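First, the protein-peptide complex forms for 30 min at room temperature (L3MBTL1 50 nM, biotinylated H3K9me1 peptide 75 nM). Next, compounds are pin-transferred and incubated 30 min. Finally, AlphaScreen beads are added and read after 30 min.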
APEX1 inh = APE1 (human) endonuclease inhibition; recombinant APE1, TAMRA/BHQ-2 abasic DNA cleavage fluorescence; P27695; Potency, µM (series often up to 65.8 µM), inactives show at the top dose activity change, negative = inhibition, actives largely listed as inhibitors; 350,000 compounds, 0.35% hits;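 also: plate controls were vehicle for no effect and reference inhibitor for full effect; nearly all actives have a fitted effect of over 55% in size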
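APE1 at 0.75 nM final was preincubated with compound 15 min at room temperature, then 50 nM double-stranded THF abasic-site substrate (5'-TAMRA/3'-BHQ-2) was added. Fluorescence (ex 525/em 598 nm) was read kinetically; third-minus-first read gave activity.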
Pol iota inh = blocks human DNA polymerase iota activity | Q9UNA4 | Pol iota fluorescent replication assay, 10 min | Potency, µM (titrated, usually from 115 µM), for inactives: at the top dose activity, negative = inhibition, hits mostly inhibitors | 390,000 compounds, 1% hits
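Pol iota at 10 nM preincubated 15 min with compounds at room temperature; reaction started with fluorescent substrate, 50 nM final. Fluorescence read kinetically at 0 and 10 min; buffer-only wells as negative control.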
POLB inh = inhibitors of human DNA polymerase beta; P06746; Pol beta primer extension/strand displacement, fluorescence kinetic; Potency, µM (titrated, usually from 114 µM), for inactives: top-dose activity change, negative = inhibition, actives largely listed as inhibitors; 340,000 compounds, 1.3% hits; AID 485314; also: % is scaled to controls: 0 for no effect and ±100 for the full control effect
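10 nM enzyme + cpd, 15 min RT; start with substrate 50 nM final; read 0 min and after 10 min RT. Corrected, normalized data; 4-parameter Hill curve fit.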
Pol eta inh-1 = DNA polymerase eta (human) inhibition; Q9Y253; recombinant Pol eta, fluorescent DNA replication assay; Potency, µM (series often up to 114 µM), without a hit: top-dose activity change, negative = inhibition, hits mostly inhibitors; 390,000 compounds, 1.2% hits; AID 588591; also: % is scaled to controls: 0 for no effect and ±100 for the full control effect
Target sequence (Q9Y253 whole entry, looked up): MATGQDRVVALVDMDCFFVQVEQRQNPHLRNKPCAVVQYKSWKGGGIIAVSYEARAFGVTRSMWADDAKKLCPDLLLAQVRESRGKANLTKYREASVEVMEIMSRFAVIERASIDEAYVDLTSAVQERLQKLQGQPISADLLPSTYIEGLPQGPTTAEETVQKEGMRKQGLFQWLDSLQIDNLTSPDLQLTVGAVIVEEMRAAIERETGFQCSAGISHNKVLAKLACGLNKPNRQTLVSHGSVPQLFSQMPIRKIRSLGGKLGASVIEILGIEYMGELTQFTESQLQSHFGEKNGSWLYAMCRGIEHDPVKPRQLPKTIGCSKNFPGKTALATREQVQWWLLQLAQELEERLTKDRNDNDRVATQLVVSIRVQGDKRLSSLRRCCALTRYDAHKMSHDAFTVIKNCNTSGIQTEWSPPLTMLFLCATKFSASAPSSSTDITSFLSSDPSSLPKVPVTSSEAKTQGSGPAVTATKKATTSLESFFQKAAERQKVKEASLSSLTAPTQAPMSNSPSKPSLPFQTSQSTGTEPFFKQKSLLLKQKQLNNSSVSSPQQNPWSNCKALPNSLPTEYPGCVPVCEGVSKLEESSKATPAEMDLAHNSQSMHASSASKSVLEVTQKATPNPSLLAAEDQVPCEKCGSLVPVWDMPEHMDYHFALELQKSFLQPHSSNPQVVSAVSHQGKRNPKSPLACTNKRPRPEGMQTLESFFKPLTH
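Fluorescent replication assay: 50 nM final substrate added after a 15 min room-temperature compound preincubation with 10 nM enzyme. Signal taken at 0 min and again at 10 min.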
Pol kappa inh-1 = blocks human DNA polymerase kappa activity; Potency, µM (series often up to 107 µM), inactives show at the top dose activity, negative = inhibition, hits mostly inhibitors; Q9UBT6; 400,000 compounds, 0.53% hits; purified Pol kappa, fluorescent DNA synthesis assay, 10 min; AID 588579; also: % is scaled to controls: 0 for no effect and ±100 for the full control effect
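50 nM final substrate added after 15 min RT preincubation of 10 nM Pol kappa with compound; fluorescence read at 0 and 10 min.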
Pol kappa inh-2 = confirmation of human DNA polymerase kappa inhibitors | Potency, µM, hits mostly inhibitors | shares compounds with Pol eta inh-1 | 920 compounds, 76% hits | purified Pol-kappa, fluorescent strand-displacement substrate
Pol eta inh-2 = confirmation of human DNA polymerase eta inhibitors | Potency, µM, most hits filed as inhibitors | shares compounds with Pol eta inh-1 | Pol eta primer extension, TAMRA/BHQ fluorescence, 10 min | 2,600 compounds, 64% hits
* marks the source's active call; other numbers are inactive results; ? = inconclusive; nt = no result given; [ ] = another dose, or the depositor's remark. This is a sample that favours compounds with a hit; in the whole collection about 2.5% have one here. Calls follow the shape of the dose curve; as a rule, active = well fitted curve in the direction sought with a large enough effect; inconclusive = small, poorly fitted or top-dose-only effect, or another doubt; inactive = no such curve, though single readings can be large; an effect the other way counts as inactive or inconclusive. Potency is read from the fitted curve at half-maximal effect.

SMILES	L3MBTL1 block	APEX1 inh	Pol iota inh	POLB inh	Pol eta inh-1	Pol kappa inh-1	Pol eta inh-2	others
Cn1c(-n2cccc2)c(-c2c(-c3ccccc3)[nH]c3c2c(=O)[nH]c(=O)n3C)c(=O)[nH]c1=O	14µM*	?	79µM*	16µM*	79µM*	?	nt	Pol kappa inh-2=?
COc1cc(OC)c(OC)cc1/C=c1\[nH]c(=O)/c(=C/c2cc(OC)c(OC)cc2OC)[nH]c1=O	nt	nt	11%	nt	nt	12%	nt
Cc1ccc(NC(=O)CCc2nc3sc4c(c3c(=O)[nH]2)CCCC4)c(Br)c1	-27%	-30%	40µM*	nt	25µM*	?	85*
O=C1CSC(=S)N1N=Cc1ccc(Cl)s1	nt	nt	14µM*	nt	?	?	54*	Pol kappa inh-2=17*
Cc1cc(NS(=O)(=O)c2ccc(NC(=O)/C=C/c3ccco3)cc2)nc(C)n1	-17%	-1%	?	0%	28µM*	79µM*	34*
C=CCNc1nnc(Cc2ccc(C(C)C)cc2)c(=O)[nH]1	nt	-11%	?	-13%	-11%	-19%	nt
CN1/C(=C\C=O)C(C)(C)c2ccccc21	-4%	-3%	61%	5%	-4%	-2%	nt
Cc1cc2c(=O)n(Cc3ccco3)c(SCC(=O)NCc3ccco3)nc2s1	-23%	-8%	35µM*	?	?	?	?
CCC1CCc2sc(C(=O)OCC(=O)N(CCOC)c3c(N)n(Cc4ccccc4)c(=O)[nH]c3=O)cc2C1 (stereo not drawn)	-11%	1%	15%	nt	-19%	-8%	nt
CCC1=NN2C(=N)/C(=C\c3cccn3-c3cccc(Cl)c3)C(=O)N=C2S1	-16%	-6%	?	22µM*	32µM*	-43%	?
O=C1/C(=C\c2ccccn2)SC(=S)N1c1ccc(S(=O)(=O)Nc2nccs2)cc1	nt	?	?	?	18µM*	?	85*
CC1(OC(=O)CCc2ccccc2)C(=O)C=C2C=C3CCCN3C=C2C1=O (stereo not drawn)	nt	?	13µM*	45µM*	45µM*	?	?
COc1cccc(NS(=O)(=O)c2ccc3[nH]cc(C(=O)N4CCCC4)c(=O)c3c2)c1	nt	nt	-5%	?	-1%	-16%	nt
COc1cc2cc3c(N)c(C(=O)Nc4sc(C)c(C)c4C#N)sc3nc2cc1OC	3.2µM*	13µM*	7.9µM*	7.9µM*	28µM*	32µM*	30*
Cc1ccc(/C=C2/SC(=S)N(c3ccc(S(=O)(=O)Nc4nccs4)cc3)C2=O)cc1	nt	17%	18µM*	?	40µM*	?	76*
Cc1occc1-c1nnc(SCC(=O)NCc2ccco2)n1CC(C)C	-18%	?	-23%	?	25µM*	?	?
CCCCC1C(=O)CC[C@H]2[C@@H]1CC(=O)[C@@H]2C/C=C\CCCC(=O)O (stereo partly drawn)	1%	10%	?	26%	?	-26%	?
O=C(O)CC(C(=O)O)N1C(=O)/C(=C/c2ccc(-c3nc4ccccc4s3)o2)SC1=S (stereo not drawn)	4.5µM*	3%	1µM*	10µM*	2.8µM*	4.5µM*	30*
O=C(N/N=C/c1ccncc1)c1cc2ccccc2cc1O	nt	13%	-3%	-24%	-14%	-5%	nt
O=C(c1ccccc1)C(c1ccccc1)[n+]1csc2ccccc21 (stereo not drawn)	nt	nt	7%	nt	nt	-16%	nt
CCc1ccc(N2CC(C(=O)OCc3nc4ccsc4c(=O)[nH]3)CC2=O)cc1 (stereo not drawn)	?	-35%	?	nt	40µM*	79µM*	67*
Cc1cc(=O)oc2cc(OCC(=O)NCc3ccccn3)ccc12	-17%	1%	2%	18%	-8%	-13%	nt
O=C(O)c1c(Cl)c(Cl)c(Cl)c(Cl)c1C(=O)OCC1CCCO1 (stereo not drawn)	nt	nt	nt	nt	-16%	nt	nt
COc1cc(CC(=O)OCC(=O)NCc2ccco2)cc(OC)c1OC	?	-34%	?	nt	50µM*	-26%	?
Cc1ccc(C(=O)COC(=O)c2cc(=O)[nH]c3ccccc23)cc1C	3%	0%	26%	6%	50µM*	-14%	67*
SMILES	L3MBTL1 block	APEX1 inh	Pol iota inh	POLB inh	Pol eta inh-1	Pol kappa inh-1	Pol eta inh-2	others
NC(=O)c1ccc[n+]([C@@H]2O[C@H](COP(=O)([O-])OP(=O)(O)OC[C@H]3O[C@@H](n4cnc5c(N)ncnc54)[C@H](O)[C@@H]3O)[C@@H](O)[C@H]2O)c1	nt	-1%[21 µM]	nt	nt	nt	nt	nt
O=C1/C(=C/c2ccncc2)Cc2ccccc21	0%	4%	6%	nt	-7%	-2%	nt
CC(SCc1cc(=O)n2c([nH]c3ccccc32)c1C#N)C(=O)O (stereo not drawn)	nt	-1%	?	-30%	?	?	?
Cc1ccc(N2C(=O)/C(=C/c3cccnc3)SC2=S)cc1	16%	0%	189%	47%	-14%	-6%	nt
O=[N+]([O-])c1ccc(S(=O)(=O)Nc2ccc(-c3ccc(N4CCCC4)nn3)cc2)cc1	-1%	6%	20%	nt	-15%	0%	nt
CCOC(=O)Cn1nc2oc(=O)c(CCN3CCN(c4ccccc4OC)CC3)c(C)c2c1C	nt	nt	nt	nt	-18%	nt	nt
CCOc1ccccc1-c1noc(CCCC(=O)Nc2cccc(C(F)(F)F)c2)n1	nt	nt	-15%	1%	-15%	-10%	nt
